Results on 40 compounds are retold here after PubChem BioAssay AID652283 (National Center for Advancing Translational Sciences (NCATS), 2013).

Records with an inconclusive call do not appear. Active and inactive are the calls of the source. The call rests on the fitted dose curve; in most records, active means well fitted inhibition curve with a large enough effect; inconclusive means small, poorly fitted or top-dose-only effect; inactive means no such curve, though single readings can be large or run the other way.

The test is described as follows: qHTS Assay for Lipid Storage Modulators: COS7 Assay against Probe and Analogs. The note with it: COS7 lipid droplet area, BODIPY imaging, 18 h; cells loaded with 400 µM oleic acid. The text has this: Storing lipids as a reservoir for energy or the anabolism of elementary metabolites is a common feature of probably all cells and is conserved from bacteria to humans. The universal cellular lipid storage organelle is the so-called lipid storage droplet (LD). Although ubiquitous, LDs share a simple structure composed of a hydrophobic core that harbors the storage lipids, which is shielded by a droplet-specific phospholipid monolayer to which proteins are attached. The current model of LD biogenesis involves an incorporation of the lipid core into the membrane leaflets of the endoplasmic reticulum (ER) followed by a subsequent budding-like maturation of a LD, which ultimately pinches off. Once released, LD volume can increase by localized lipogenesis or fusion of existing droplets. Storage lipids are re-mobilized enzymatically by lipase activity. Lipase regulation in the adipocyte is heavily studied and involves multiple components including catecholamine signaling, the LD-associated proteins Perilipin and comparative gene identification-58 (CGI-58) and at least two lipases named hormone sensitive lipase (HSL) and adipocyte triglyceride lipase (ATGL). LD regulation outside of the adipocyte is poorly understood and only few components are known. However, there is an urgent need to learn more about ectopic fat depots as mislocalized storage of lipids, for example in the liver or muscle, is an eminent health problem associated with insulin resistance or the metabolic syndrome. We developed a laser-scanning cytometer assay to enable 1,536-well screening and combined the results of the small molecules screen with an RNAi database based on lipid storage. In this assay we tested analogs of the probe against a mammalian cell line (COS7), to see if these small molecules could disrupt lipid storage. NIH Molecular Libraries Probe Production Centers Network [MLPCN] NIH Chemical Genomics Center [NCGC] MLPCN Grant: MH085686 Assay Submitter (PI): Mathias Beller, Max-Planck-Institut fur Biophysikalische Chemie
COS7 cells were obtained from ATCC (CRL-1651), 5500 cells/well were dispensed into Corning 96 well imaging plate (catalog # 3340), and cultured in 100 uL of 1:1 DMEM medium (PAA) contain 10% fetal bovine serum (FBS) for 24 hours at 37 degrees C, 95% humidity, and 5% CO2. The medium was exchanged for compound treatment. Compound treatment occurred in 150 microL serum reduced medium (5% FBS) and 0.2% DMSO in presence of 400 microM oleic acid for 17-18 h. Cells were then fixed (3.7 % formaldehyde in PBS, 5 min), permeabilized (0.1% Triton X100, 5 min) and washed three times with PBS. Lipid droplets (1:2000 BODIPY 493/503) and nuclei (1:1000 Hoechst 33342) were stained for 1h. Imaging was performed in a Zeiss Axiovert automatic microscope. Number of lipid droplet accumulated in […] cells were analyzed using visual examination of the microscopic images and additional quantification by image segmentation using Cell Profiler.
Take `CCOC(=O)C1CCN(C(=O)C2(NC(=O)Nc3ccccc3Cl)CC2)CC1`: the max response was -17.2% (inactive).

With `O=C(NCCc1ccc(O)c(O)c1)c1cc2sccc2n1Cc1ccccc1`, the max response was 20.9% (inactive).

`CC1(C)CCC(c2ccc(Cl)cc2)=C(CN2CCN(c3ccc(C(=O)NS(=O)(=O)c4ccc(N[C@H](CCN5CCOCC5)CSc5ccccc5)c(S(=O)(=O)C(F)(F)F)c4)cc3)CC2)C1`: the Potency is 3.72 µM (active). With `O=C(NC1CCCc2c1cnn2-c1ccc(F)cc1F)c1ccncc1` (stereo not given), the max response was 1.34% (inactive). For `CCOC(=O)C1CCN(C(=O)C(C)(C)NC(=O)Nc2cccc(C(=O)OC)c2)CC1`, the max response was 9.87% (inactive). As for `CCOc1ccc(CCNC(=O)c2cc3ccccc3n2C)cc1OCC`, the Potency was 16.6 µM (active). Take `CC(C)(C)OC(=O)NC1CCCc2c1cnn2-c1ccc(F)cc1F` (stereo not given): the max response was 3.11% (inactive). For `CCOc1ccc(CCNC(=O)c2ccc3[nH]ccc3c2)cc1OCC`, the max response is 20.9% (inactive). With `CCOc1ccc(CCNC(=O)c2cc3sccc3n2Cc2ccncc2)cc1OCC`, the Potency is 2.96 µM (active).

Take `O=C(Nc1cccc2c1cnn2-c1ccc(F)cc1)c1ccccn1`: the max response is 3.22% (inactive). `CCOc1ccc(CCNC(=O)c2cc3sccc3n2Cc2ccccn2)cc1OCC`: the Potency was 1.48 µM (active). On to `CCOc1ccc(CCNC(=O)C2CCCCC2)cc1OCC`, for which the max response was -8.52% (inactive).

Turning to `CCOc1ccc(CCNC(=O)c2cccc(C(=O)c3ccccc3)c2)cc1OCC`, the Potency was 14.8 µM (active).

In the case of `Cc1cc(SCc2sc(-c3ccc(C(F)(F)F)cc3)nc2C)ccc1OCC(=O)O`, the max response was 14.2% (inactive).

For `CCOc1ccc(CCNC(=O)c2cc3sccc3n2C(C)C)cc1OCC`, the Potency was 1.18 µM (active). On the same count and under the same terms, with `O=C(NCCc1ccc(OCC(F)(F)F)c(OCC(F)(F)F)c1)c1cc2sccc2n1Cc1ccccc1` the figure was 2.96 µM (active); with `O=C(NC1CCCc2c1cnn2-c1cccc(O)c1)c1ccccn1` (stereo not given), 4.18 µM (active). As to `CCOC(=O)C1CCN(C(=O)C(C)(C)NC(=O)Nc2ccc([N+](=O)[O-])cc2)CC1`, the max response is 8.04% (inactive). On to `Cc1ccc(NC(=O)c2ccc(CN3CCN(C)CC3)cc2)cc1Nc1nc(-c2cccnc2)cs1`, for which the max response is -0.902% (inactive). Consider `CCOc1ccc(CCNC(=O)c2cc3sccc3n2CC=C(C)C)cc1OCC`, for which the Potency was 2.35 µM (active). `CCOc1ccc(CCNC(=O)c2cccs2)cc1OCC`: the max response is -20.6% (inactive). Consider `CC(C)(C)OC(=O)NCCOCCOCCOc1cccc(-n2ncc3c2CCCC3NC(=O)c2ccccn2)c1` (stereo not given), for which the Potency was 14.8 µM (active).

Take `CCOc1ccc(CCNC(=O)c2cc3sccc3n2CCN2CCOCC2)cc1OCC`: the Potency is 2.96 µM (active). Regarding `CCOc1ccc(CCNC(=O)c2ccc(N3N=C(C)CC3=O)cc2)cc1OCC`, the max response is 0.211% (inactive). Consider `CCn1c(C(=O)NCCc2ccc(OC)cc2)cc2sccc21`, for which the max response is 14.9% (inactive).

Regarding `O=C(NC1CCCc2c1cnn2-c1ccc(F)cc1F)C1CCCCN1` (stereo not given), the max response is -10.9% (inactive). For the compound `O=C(NC1CCCc2c1cnn2CCO)c1ccccn1` (stereo not given), the max response was 14.9% (inactive). With `O=C(NC1CCCc2c1cnn2-c1ccc(F)cc1F)c1ccccc1` (stereo not given), the Potency is 14.8 µM (active).

As for `CCOc1ccc(CCNC(=O)c2ccc(C3(C(F)(F)F)N=N3)cc2)cc1OCC`, the Potency was 7.43 µM (active).

On to `O=C(NC1CCCc2c1cnn2-c1ccc(F)cc1F)C1CC1` (stereo not given), for which the max response is 3.35% (inactive).

As for `CC1=C(C(=O)NC2CCCc3c2cnn3-c2ccc(F)cc2F)OCCO1` (stereo not given), the Potency is 13.2 µM (active). Turning to `CCn1c(C(=O)NCc2ccc(OC)c(OC)c2)cc2sccc21`, the max response is 0.0567% (inactive). On to `O=C(NC1CCCc2c1cnn2-c1ccc(F)cc1F)c1ccn[nH]1` (stereo not given), for which the max response was -5.9% (inactive).

Regarding `CCOc1ccc(CCNC(=O)c2ccc3ccccc3n2)cc1OCC`, the max response is -25% (inactive). On to `CCOc1ccc(C(C)CNC(=O)c2cc3sccc3n2Cc2ccccc2)cc1OCC` (stereo not given), for which the Potency is 11.8 µM (active). Take `CCOc1cc2c(cc1OCC)CN(C(=O)c1cc3sccc3n1Cc1ccccc1)CC2`: the Potency is 3.32 µM (active). Take `COc1cc(C)c(Sc2cnc(NC(=O)c3ccc(CNC(C)C(C)(C)C)cc3)s2)cc1C(=O)N1CCN(C(C)=O)CC1` (stereo not given): the max response is -8.98% (inactive). Consider `O=C(NC1CCCc2c1cnn2-c1ccc(F)cc1F)c1ccc(C2(C(F)(F)F)N=N2)cc1` (stereo not given), for which the max response is 3.15% (inactive). Consider `CC(C)(C)OC(=O)NCCOCCOCCOCCn1ncc2c1CCCC2NC(=O)c1ccccn1` (stereo not given), for which the max response was 0.489% (inactive). For the compound `O=C(Cc1ccccc1)NC1CCCc2c1cnn2-c1ccc(F)cc1F` (stereo not given), the max response was 1.55% (inactive).
